Experimental data reported in article PMC7862700, “An all-to-all approach to the identification of sequence-specific readers for epigenetic DNA modifications on cytosine”.

Tests used:
Test in all cases: DAPPL (digital affinity profiling via proximity ligation, sequencing); 10 mM Tris-HCl pH 7.5, 50 mM NaCl, 1 mM DTT, 4% glycerol, room temperature, 30 min; GST-TFs on glutathione beads, 16-mer random dsDNA library, 0.1% formaldehyde crosslink after washing; high values mean tight binding
Settings in all cases: protein: recombinant; tags: N-terminal GST; dsDNA, one strand shown
FLI1 = target: T1, FLI1 (Homo sapiens, UniProt Q01543 1-452)
T1 sequence: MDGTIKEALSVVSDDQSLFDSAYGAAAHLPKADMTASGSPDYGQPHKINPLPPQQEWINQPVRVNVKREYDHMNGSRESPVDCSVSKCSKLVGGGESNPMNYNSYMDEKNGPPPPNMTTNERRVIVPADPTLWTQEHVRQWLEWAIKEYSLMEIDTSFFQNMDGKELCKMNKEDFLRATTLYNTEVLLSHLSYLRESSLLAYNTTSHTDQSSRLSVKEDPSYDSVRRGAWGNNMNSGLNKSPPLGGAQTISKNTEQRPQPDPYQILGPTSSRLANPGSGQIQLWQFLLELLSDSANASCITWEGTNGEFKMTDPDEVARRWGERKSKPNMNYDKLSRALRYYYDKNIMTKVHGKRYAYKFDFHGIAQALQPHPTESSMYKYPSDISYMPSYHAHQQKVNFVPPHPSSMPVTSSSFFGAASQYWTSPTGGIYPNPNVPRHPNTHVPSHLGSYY
Summary of the method: (§1)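 Yeast served to express human transcription factors as GST fusions, which were then captured on glutathione beads and labelled with DNA barcodes. Pooled with a tag-only sample, they were incubated with 200 nmole of a 16-mer random double-stranded DNA library for 30 min at room temperature in Tris/NaCl/DTT/glycerol buffer, washed, crosslinked with 0.1% formaldehyde, ligated by proximity, amplified by PCR and sequenced. Dividing each hexamer's read frequency for a factor by its frequency for the tag-only sample gives the binding signal.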

ELK1 = target: T2, ELK1 (Homo sapiens, UniProt P19419 1-428)
T2 sequence: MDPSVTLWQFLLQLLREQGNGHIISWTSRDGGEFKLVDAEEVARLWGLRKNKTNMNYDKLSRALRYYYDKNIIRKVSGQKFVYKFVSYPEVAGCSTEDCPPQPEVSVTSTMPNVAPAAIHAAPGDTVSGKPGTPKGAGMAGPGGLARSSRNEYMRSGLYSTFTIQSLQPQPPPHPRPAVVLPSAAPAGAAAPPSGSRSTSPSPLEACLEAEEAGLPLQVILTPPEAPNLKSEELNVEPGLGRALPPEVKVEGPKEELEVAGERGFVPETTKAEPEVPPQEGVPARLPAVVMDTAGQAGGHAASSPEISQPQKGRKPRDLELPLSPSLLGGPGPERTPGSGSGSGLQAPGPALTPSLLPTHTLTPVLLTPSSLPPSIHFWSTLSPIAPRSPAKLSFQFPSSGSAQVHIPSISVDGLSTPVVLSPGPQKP
Summary of the method: as §1

GABPA = target: T3, GABPA (Homo sapiens, UniProt Q06546 1-454)
T3 sequence: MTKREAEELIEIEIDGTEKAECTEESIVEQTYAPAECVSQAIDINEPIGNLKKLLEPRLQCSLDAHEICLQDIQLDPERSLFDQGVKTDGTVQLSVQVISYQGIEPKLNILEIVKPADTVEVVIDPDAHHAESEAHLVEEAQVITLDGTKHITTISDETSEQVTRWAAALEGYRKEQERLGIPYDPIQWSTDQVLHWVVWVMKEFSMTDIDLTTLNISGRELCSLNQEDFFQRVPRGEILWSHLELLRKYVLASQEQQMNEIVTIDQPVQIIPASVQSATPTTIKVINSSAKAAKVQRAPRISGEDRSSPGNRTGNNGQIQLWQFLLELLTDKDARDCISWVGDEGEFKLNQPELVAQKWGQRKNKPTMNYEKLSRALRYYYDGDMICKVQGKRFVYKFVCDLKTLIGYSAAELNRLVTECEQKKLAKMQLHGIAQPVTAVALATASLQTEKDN
Summary of the method: as §1

ERG = target: T4, ERG (Homo sapiens, UniProt P11308 1-479)
T4 sequence: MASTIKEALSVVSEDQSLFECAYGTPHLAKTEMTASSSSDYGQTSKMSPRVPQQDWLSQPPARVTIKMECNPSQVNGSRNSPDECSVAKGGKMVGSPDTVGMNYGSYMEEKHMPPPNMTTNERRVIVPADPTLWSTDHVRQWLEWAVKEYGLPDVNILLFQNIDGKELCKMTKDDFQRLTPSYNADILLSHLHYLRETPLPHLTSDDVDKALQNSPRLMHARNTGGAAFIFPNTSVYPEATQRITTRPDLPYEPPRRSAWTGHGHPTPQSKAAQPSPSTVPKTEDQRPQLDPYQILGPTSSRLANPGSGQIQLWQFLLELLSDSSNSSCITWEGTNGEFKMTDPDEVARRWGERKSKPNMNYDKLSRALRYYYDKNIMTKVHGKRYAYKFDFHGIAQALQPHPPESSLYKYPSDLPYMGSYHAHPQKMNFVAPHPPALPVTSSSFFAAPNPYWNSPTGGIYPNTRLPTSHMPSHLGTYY
Summary of the method: as §1

ELF1 = ELF1 (Homo sapiens, UniProt P32519 1-619)
Summary of the method: as §1

EHF = target: T5, EHF (Homo sapiens, UniProt Q9NZC4 1-300)
T5 sequence: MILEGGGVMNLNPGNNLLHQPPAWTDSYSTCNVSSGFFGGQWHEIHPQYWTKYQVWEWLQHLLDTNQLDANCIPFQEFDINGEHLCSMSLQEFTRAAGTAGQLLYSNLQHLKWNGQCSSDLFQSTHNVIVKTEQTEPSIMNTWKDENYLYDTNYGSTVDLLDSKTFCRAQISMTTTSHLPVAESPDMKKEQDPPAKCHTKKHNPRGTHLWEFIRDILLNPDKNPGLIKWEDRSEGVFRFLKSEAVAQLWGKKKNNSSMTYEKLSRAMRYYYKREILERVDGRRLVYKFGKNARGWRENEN
Summary of the method: as §1

SPI1 = SPI1 (Homo sapiens, UniProt P17947 1-270)
Summary of the method: as §1

SPIB = SPIB (Homo sapiens, UniProt Q01892 1-262)
Summary of the method: as §1

ELK3 = target: T6, ELK3 (Homo sapiens, UniProt P41970 1-407)
T6 sequence: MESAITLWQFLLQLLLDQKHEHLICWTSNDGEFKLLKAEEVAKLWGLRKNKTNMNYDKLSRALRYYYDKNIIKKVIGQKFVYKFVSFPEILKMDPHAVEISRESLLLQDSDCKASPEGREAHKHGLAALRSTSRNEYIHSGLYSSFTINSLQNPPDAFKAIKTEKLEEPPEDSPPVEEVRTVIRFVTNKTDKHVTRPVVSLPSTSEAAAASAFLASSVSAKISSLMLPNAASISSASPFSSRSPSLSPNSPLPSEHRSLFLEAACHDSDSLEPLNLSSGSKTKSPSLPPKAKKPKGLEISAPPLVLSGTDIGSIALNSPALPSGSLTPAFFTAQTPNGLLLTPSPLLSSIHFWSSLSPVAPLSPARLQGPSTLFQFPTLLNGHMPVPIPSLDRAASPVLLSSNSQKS
Summary of the method: as §1

FEV = target: T7, FEV (Homo sapiens, UniProt Q99581 1-238)
T7 sequence: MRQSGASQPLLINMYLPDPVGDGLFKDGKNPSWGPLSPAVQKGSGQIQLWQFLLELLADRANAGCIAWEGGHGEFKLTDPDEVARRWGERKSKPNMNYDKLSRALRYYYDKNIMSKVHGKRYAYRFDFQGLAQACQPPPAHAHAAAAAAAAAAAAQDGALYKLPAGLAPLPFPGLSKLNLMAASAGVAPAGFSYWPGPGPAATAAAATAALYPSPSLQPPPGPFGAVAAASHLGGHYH
Summary of the method: as §1

ETV5 = ETV5 (Homo sapiens, UniProt P41161 1-510)
Summary of the method: as §1

SPIC = target: T8, SPIC (Homo sapiens, UniProt Q8N5J4 1-248)
T8 sequence: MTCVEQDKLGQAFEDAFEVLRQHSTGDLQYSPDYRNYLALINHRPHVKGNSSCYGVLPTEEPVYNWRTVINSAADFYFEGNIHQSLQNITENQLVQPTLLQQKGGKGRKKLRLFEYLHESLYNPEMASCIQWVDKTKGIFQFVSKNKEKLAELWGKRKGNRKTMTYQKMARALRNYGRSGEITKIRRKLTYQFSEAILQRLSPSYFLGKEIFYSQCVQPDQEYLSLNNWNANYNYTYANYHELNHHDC
Summary of the method: as §1

ELF4 = ELF4 (Homo sapiens, UniProt Q99607 1-663)
Summary of the method: as §1

ELK4 = target: T9, ELK4 (Homo sapiens, UniProt P28324-2 1-405)
T9 sequence: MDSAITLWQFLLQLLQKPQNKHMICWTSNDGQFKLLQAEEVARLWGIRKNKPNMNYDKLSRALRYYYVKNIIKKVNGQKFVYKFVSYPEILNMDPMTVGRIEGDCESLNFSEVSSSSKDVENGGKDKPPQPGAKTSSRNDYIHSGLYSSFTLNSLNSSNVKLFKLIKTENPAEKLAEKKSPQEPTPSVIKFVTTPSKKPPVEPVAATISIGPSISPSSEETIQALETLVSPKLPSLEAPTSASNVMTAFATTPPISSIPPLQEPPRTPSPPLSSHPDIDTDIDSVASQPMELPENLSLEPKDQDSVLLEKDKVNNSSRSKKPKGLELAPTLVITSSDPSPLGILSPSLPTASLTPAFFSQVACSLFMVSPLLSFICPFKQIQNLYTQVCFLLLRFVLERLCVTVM
Summary of the method: as §1

ETV2 = target: T10, ETV2 (Homo sapiens, UniProt O00321 1-342)
T10 sequence: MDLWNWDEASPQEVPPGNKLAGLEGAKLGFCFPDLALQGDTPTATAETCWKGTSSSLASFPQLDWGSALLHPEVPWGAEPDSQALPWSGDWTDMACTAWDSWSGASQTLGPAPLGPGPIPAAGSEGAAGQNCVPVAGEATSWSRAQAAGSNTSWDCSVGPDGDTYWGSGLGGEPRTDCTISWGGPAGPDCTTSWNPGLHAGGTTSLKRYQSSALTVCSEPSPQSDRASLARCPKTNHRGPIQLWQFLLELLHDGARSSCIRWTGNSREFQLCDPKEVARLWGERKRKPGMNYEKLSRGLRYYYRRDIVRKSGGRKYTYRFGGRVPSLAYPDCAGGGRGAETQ
Summary of the method: as §1

ELF3 = target: T11, ELF3 (Homo sapiens, UniProt P78545 1-371)
T11 sequence: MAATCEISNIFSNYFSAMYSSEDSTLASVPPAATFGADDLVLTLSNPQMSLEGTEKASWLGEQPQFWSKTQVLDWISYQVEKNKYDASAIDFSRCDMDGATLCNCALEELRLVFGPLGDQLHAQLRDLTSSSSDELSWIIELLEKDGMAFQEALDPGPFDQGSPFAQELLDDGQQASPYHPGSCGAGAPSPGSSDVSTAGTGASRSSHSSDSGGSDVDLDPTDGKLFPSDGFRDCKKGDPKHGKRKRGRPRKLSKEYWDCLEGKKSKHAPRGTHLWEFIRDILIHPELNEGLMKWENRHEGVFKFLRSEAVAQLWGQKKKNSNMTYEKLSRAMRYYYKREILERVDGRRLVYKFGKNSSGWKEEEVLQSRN
Summary of the method: as §1

ETV1 = ETV1 (Homo sapiens, UniProt P50549 1-477)
Summary of the method: as §1

ELF1, sequence (P32519 whole entry): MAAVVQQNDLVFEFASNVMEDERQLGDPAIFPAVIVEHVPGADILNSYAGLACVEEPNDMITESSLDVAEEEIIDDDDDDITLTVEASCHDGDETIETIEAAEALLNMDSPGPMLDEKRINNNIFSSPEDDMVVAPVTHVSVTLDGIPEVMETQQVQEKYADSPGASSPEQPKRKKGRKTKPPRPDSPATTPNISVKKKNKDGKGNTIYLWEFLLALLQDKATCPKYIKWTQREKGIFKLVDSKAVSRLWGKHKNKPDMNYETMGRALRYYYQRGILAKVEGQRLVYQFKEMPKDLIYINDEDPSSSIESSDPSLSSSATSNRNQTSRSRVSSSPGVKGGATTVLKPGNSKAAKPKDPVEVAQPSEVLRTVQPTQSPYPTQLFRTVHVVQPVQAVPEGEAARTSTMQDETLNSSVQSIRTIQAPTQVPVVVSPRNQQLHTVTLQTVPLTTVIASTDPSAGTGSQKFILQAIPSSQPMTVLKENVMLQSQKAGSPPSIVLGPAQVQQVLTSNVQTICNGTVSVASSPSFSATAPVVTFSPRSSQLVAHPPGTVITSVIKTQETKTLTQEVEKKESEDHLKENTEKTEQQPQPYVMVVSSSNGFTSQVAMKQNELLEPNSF
ETV5, sequence (P41161 whole entry): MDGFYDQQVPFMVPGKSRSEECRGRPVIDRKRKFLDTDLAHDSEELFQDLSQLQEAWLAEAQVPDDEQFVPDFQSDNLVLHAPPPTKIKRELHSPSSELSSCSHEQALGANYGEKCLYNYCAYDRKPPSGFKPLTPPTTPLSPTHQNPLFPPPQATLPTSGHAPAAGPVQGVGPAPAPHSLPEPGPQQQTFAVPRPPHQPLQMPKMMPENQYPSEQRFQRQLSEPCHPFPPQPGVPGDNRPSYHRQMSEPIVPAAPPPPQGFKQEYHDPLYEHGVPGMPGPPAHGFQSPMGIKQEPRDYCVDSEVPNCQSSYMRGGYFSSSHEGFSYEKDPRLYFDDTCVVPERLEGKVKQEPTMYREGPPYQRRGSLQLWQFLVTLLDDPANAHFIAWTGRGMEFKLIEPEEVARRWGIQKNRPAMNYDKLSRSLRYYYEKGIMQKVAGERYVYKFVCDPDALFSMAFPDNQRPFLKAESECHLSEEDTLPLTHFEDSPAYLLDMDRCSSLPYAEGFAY
ETV1, sequence (P50549 whole entry): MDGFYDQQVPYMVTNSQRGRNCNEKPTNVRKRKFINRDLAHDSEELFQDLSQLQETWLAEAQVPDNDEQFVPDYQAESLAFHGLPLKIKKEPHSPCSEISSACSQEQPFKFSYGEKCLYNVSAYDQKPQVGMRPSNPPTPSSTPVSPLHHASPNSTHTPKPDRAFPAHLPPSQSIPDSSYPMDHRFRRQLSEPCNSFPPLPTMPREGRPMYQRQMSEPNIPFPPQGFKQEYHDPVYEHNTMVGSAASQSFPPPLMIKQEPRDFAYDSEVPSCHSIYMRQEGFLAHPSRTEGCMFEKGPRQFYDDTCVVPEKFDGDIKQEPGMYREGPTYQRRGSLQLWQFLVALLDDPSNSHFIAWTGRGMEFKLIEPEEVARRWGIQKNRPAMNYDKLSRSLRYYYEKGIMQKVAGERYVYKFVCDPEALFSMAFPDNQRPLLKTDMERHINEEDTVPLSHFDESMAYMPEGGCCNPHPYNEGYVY
SPIB, sequence (Q01892 whole entry): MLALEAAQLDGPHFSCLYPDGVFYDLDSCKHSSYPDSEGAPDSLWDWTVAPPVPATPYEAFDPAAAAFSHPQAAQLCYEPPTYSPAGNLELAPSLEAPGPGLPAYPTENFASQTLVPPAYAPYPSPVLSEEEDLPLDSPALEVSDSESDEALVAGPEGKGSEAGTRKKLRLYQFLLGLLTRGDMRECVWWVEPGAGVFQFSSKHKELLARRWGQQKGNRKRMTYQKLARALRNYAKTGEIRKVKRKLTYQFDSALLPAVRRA
ELF4, sequence (Q99607 whole entry): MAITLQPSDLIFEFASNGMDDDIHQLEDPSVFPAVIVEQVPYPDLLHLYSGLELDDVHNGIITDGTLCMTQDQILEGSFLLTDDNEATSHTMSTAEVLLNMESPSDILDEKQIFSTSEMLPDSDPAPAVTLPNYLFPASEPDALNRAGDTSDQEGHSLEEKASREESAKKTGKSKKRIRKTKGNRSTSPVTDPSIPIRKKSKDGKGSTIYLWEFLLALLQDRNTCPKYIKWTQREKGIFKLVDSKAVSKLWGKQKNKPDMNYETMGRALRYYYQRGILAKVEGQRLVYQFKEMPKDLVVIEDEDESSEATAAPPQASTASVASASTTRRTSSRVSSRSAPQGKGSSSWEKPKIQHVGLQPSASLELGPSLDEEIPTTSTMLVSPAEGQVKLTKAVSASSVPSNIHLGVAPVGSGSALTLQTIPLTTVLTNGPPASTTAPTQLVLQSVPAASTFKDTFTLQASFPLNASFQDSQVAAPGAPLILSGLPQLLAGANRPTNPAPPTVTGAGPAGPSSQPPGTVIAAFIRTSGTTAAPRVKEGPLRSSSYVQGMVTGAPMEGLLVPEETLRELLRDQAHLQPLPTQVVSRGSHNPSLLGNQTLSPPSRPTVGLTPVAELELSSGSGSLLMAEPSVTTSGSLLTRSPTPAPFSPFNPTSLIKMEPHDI

## CACACA
FLI1
  binding signal: 1.17 fold enrichment (6-mer frequency, TF over GST control)
ELK1
  binding signal: 1.08 fold enrichment (6-mer frequency, TF over GST control)
GABPA
  binding signal: 1.14 fold enrichment (6-mer frequency, TF over GST control)
ERG
  binding signal: 1.15 fold enrichment (6-mer frequency, TF over GST control)
ELF1
  binding signal: 1.16 fold enrichment (6-mer frequency, TF over GST control)
EHF
  binding signal: 1.19 fold enrichment (6-mer frequency, TF over GST control)
SPI1
  binding signal: 1.07 fold enrichment (6-mer frequency, TF over GST control)
SPIB
  binding signal: 1.17 fold enrichment (6-mer frequency, TF over GST control)
ELK3
  binding signal: 1.2 fold enrichment (6-mer frequency, TF over GST control)
FEV
  binding signal: 1.18 fold enrichment (6-mer frequency, TF over GST control)
ETV5
  binding signal: 1.16 fold enrichment (6-mer frequency, TF over GST control)
SPIC
  binding signal: 1.07 fold enrichment (6-mer frequency, TF over GST control)
ELF4
  binding signal: 1.16 fold enrichment (6-mer frequency, TF over GST control)
ELK4
  binding signal: 1.1 fold enrichment (6-mer frequency, TF over GST control)
ETV2
  binding signal: 1.23 fold enrichment (6-mer frequency, TF over GST control)
ELF3
  binding signal: 1.09 fold enrichment (6-mer frequency, TF over GST control)
ETV1
  binding signal: 1.06 fold enrichment (6-mer frequency, TF over GST control)
